Data: the supplement of paper PMC11732987, “Enantioselective OTUD7B fragment discovery through chemoproteomics screening and high-throughput optimisation” (Communications Chemistry, 2025)

How the values were obtained:
Test in all cases: log2 ratio of Biotin-Ahx-Ub-VS probe labelling (fragment/DMSO); higher = less target engagement (more negative = stronger competition), active = hit call of the paper (q ≤ 0.05, log2 ratio ≤ -1)
Conditions in all cases: compound concentration: 200 uM; treatment time: 3 h
OTUD6B = biological target: T1, OTUD6B (UniProt Q8N6M0)
T1 sequence (whole entry): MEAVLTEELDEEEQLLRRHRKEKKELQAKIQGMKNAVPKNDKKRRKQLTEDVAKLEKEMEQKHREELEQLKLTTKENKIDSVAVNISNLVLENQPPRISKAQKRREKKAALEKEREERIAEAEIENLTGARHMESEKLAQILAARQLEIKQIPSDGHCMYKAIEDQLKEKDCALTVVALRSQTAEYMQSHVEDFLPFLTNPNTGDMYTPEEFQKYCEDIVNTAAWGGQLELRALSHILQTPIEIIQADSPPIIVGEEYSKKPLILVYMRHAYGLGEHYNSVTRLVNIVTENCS
Method in brief: (§1)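 Lysate from HEK293T cells, 495 µg per sample in Tris/CHAPS/IGEPAL buffer with protease inhibitors, was treated for 3 h in triplicate with fragment at 200 µM or vehicle. Biotin-Ahx-Ub-VS was next added at 0.5 µM final for 1 h. The labelled DUBs were enriched with NeutrAvidin, digested with LysC and trypsin, and run by diaPASEF LC-MS/MS, with values given as average log2 fragment/vehicle ratios by unpaired t-test on global-median-normalised Spectronaut quantities of proteins with ≥2 unique peptides.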

OTUD7B = biological target: T2, OTUD7B (UniProt Q6GQQ9)
T2 sequence (whole entry): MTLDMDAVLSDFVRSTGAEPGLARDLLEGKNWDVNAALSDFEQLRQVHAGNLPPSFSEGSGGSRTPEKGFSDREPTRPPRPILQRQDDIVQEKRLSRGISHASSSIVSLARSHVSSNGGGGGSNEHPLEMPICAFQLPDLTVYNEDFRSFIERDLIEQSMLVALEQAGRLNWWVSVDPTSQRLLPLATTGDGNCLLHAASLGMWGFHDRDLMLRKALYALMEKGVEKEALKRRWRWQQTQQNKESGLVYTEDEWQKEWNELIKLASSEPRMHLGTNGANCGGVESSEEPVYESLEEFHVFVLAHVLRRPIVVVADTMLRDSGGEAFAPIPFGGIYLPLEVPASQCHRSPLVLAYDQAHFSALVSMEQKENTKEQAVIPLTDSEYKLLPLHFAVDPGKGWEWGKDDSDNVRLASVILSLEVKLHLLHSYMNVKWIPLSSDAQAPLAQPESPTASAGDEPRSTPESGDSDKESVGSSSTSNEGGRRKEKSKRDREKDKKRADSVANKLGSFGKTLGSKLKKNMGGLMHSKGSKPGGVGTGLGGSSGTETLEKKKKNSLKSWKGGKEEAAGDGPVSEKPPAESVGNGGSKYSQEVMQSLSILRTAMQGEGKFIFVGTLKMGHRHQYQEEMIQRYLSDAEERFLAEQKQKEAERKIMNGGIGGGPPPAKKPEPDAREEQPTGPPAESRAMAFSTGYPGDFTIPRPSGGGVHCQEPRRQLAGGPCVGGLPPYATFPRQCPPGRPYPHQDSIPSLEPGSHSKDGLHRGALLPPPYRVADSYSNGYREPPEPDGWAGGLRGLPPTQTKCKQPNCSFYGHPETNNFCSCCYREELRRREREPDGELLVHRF
Method in brief: as §1

PRPF8 = PRPF8 (UniProt Q6P2Q9)
Method in brief: as §1

PSMD7 = biological target: T3, PSMD7 (UniProt P51665)
T3 sequence (whole entry): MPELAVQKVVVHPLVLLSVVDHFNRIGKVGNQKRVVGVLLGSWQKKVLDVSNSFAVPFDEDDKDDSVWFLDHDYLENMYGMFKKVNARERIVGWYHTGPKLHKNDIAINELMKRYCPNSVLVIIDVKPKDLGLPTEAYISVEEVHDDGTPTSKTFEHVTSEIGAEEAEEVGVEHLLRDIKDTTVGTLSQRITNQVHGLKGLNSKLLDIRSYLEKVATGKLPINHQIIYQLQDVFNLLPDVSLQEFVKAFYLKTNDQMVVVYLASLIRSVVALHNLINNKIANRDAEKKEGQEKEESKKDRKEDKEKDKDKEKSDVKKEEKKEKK
Method in brief: as §1

UCHL1 = UCHL1 (UniProt P09936)
Sequence of UCHL1 (P09936 whole entry, looked up): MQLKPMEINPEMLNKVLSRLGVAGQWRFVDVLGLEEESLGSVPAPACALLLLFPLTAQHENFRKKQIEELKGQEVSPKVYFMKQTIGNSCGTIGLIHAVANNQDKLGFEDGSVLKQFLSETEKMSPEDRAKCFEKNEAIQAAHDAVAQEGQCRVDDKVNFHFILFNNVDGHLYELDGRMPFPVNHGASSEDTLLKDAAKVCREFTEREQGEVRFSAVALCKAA
Method in brief: as §1

UCHL3 = biological target: T4, UCHL3 (UniProt P15374)
T4 sequence (whole entry): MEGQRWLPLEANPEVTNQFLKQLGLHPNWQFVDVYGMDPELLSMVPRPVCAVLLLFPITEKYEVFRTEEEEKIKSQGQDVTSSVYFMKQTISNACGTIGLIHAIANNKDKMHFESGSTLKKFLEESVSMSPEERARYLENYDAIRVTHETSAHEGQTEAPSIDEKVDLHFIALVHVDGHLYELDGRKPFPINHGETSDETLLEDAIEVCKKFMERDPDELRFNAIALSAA
Method in brief: as §1

UCHL5 = biological target: T5, UCHL5 (UniProt Q9Y5K5)
T5 sequence (whole entry): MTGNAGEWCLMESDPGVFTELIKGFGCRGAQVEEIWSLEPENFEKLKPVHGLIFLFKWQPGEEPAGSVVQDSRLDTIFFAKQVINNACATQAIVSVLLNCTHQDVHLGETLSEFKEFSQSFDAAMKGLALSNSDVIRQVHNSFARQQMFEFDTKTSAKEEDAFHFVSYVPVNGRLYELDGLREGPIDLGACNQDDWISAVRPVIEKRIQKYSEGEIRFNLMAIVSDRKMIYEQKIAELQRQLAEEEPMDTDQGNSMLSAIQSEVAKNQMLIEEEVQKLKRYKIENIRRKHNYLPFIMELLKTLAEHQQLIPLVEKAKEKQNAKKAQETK
Method in brief: as §1

USP10 = USP10 (UniProt Q14694)
Sequence of USP10 (Q14694 whole entry): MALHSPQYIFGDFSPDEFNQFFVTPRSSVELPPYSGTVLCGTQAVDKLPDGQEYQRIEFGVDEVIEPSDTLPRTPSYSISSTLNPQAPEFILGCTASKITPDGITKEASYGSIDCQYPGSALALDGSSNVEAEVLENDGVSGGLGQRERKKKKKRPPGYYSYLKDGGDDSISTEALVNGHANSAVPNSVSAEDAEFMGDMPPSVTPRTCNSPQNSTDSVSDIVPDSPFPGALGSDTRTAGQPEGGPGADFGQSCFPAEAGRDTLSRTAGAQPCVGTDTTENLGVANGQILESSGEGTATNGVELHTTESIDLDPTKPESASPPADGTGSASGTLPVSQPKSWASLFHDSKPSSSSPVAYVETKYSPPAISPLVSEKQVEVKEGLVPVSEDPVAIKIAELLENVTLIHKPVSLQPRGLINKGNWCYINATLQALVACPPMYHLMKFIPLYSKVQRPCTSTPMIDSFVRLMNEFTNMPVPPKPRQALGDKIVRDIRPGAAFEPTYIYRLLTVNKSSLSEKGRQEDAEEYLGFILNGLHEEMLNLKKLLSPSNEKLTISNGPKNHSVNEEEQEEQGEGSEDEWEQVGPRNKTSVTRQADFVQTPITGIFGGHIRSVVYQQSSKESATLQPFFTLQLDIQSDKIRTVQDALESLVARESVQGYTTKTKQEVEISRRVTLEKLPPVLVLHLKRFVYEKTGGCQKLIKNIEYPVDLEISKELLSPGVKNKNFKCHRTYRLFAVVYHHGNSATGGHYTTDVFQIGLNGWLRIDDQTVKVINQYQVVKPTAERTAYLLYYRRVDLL
Method in brief: as §1

USP15 = biological target: T6, USP15 (UniProt Q9Y4E8)
T6 sequence (whole entry): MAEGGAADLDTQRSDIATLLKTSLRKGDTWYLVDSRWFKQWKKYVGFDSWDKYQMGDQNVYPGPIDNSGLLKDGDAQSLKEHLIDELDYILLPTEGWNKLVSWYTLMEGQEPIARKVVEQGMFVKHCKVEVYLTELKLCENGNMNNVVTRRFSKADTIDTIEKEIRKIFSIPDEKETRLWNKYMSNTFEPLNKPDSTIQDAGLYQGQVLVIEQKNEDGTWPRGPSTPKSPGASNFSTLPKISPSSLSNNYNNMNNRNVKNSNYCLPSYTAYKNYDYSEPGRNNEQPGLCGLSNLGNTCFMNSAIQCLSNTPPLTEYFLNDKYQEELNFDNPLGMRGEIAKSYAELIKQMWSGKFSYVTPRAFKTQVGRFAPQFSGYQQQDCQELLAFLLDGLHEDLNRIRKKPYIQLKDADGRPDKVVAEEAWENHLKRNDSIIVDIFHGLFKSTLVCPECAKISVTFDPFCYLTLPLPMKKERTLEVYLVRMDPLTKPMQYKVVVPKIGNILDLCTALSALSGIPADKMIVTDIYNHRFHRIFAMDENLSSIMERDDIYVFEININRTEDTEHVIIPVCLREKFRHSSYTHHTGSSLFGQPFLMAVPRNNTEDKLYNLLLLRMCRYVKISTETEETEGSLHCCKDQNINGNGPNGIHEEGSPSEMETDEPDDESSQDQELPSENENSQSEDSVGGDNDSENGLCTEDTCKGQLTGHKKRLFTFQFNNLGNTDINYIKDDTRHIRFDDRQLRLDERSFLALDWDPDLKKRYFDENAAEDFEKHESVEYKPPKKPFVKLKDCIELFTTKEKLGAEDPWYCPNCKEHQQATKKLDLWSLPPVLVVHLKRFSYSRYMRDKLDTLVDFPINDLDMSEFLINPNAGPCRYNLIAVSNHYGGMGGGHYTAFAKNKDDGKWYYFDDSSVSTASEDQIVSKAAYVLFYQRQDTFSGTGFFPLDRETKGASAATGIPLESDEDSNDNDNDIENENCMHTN
Method in brief: as §1

USP16 = USP16 (UniProt Q9Y5T5)
Sequence of USP16 (Q9Y5T5 whole entry, looked up): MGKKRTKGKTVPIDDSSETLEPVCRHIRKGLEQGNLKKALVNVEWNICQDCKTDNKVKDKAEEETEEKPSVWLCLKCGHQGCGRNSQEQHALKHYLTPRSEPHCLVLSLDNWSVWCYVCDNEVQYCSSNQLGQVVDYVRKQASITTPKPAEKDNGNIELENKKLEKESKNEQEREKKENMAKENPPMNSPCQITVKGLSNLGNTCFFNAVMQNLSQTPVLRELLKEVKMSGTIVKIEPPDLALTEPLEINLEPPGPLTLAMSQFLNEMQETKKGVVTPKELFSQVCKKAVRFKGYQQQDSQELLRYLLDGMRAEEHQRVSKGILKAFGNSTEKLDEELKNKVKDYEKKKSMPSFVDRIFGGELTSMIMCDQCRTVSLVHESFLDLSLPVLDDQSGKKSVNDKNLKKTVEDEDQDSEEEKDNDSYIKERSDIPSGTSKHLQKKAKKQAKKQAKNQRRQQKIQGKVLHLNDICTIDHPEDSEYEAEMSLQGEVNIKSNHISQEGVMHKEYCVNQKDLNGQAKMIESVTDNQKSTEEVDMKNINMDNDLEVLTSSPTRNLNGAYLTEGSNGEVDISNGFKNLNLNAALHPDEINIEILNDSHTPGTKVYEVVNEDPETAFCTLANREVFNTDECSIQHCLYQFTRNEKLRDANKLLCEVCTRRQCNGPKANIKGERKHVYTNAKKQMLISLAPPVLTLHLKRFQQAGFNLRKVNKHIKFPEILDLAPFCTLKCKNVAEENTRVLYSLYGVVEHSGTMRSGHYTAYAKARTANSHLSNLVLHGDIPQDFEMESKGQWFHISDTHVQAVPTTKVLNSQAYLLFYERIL
Method in brief: as §1

Measured: log2 ratio of Biotin-Ahx-Ub-VS probe labelling

O=C(CCl)N1CCN2C(=O)CCC2C1 (stereo not given)
inactive: OTUD6B -0.158 | OTUD7B -0.49 | PRPF8 -0.164 | PSMD7 -0.288 | UCHL3 0.118 | UCHL5 -0.0709 | USP10 -0.195 | USP15 -0.15 | USP16 0.00152
active: UCHL1 -1.64
